Assay outcomes as filed in PubChem BioAssay.
SMARCA2 act = SMARCA2 function activation, primary screen | MG213 cells, MMTV-luciferase reporter, dexamethasone, overnight | 370,000 compounds, 1% hits | activation, % at 9.1 µM; in the data active = activation above about 7.8%
Vif imaging = HIV Vif inhibition | HEK293T cells, Vif self-association by quenched fluorescence, imaging, 24 h | inhibition, % at 7.49 µM | 340,000 compounds, 0.35% hits | AID 602346; in the data active = inhibition above about 50%, passing the limit was not always enough; inconclusive = no clear call, values can overlap the other calls; inactive = below about 31%
NR3A LBD binder = modulates the human NR3A ligand-binding domain; 340,000 compounds, 2.5% hits; AID 1259313; NR3A LBD differential scanning fluorimetry, Tm shift; 0% = protein alone, 100% = glycine-bound protein; Tm shift relative to glycine control, % at 25 µM;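 active = melting temperature shift of at least 10% of the positive control shift, at one fixed dose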
NadD inh = inhibitors of Staphylococcus aureus NadD; purified NadD enzyme, colorimetric absorbance read-out; inhibition, % at 20 µM; AID 602399; 360,000 compounds, 0.78% hits; in the data active = inhibition above about 26%
esBAF inh = SWI/SNF esBAF complex inhibition | mouse ES cells, Bmi1-luciferase knock-in reporter, 24 h; 100% = twice the neutral-well signal | 350,000 compounds, 2% hits | reporter increase, % at 12.5 µM; in the data active = activation above about 40%; inconclusive = no clear call, values can overlap the other calls;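 also: a rise in the Bmi1 reporter signal indicates esBAF inhibition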
SKN-1 inh = C. elegans SKN-1 inhibition; inhibition, % at 21.8 µM; AID 624304; C. elegans VP596 Pgst-4::GFP/RFP ratio, acrylamide-induced, 24 h; 360,000 compounds, 0.49% hits;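 active = interference check ratio from 0.5 to 1.5 plus GFP to RFP signal ratio inhibition reaching or exceeding a fixed threshold, cut at about 30% in these data, passing the limit was not always enough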
Large screens that a line does not name were inactive. Sampled rows, rich in hits. Any-hit rate of the full collection: about 5.2%.

CCOC(=O)N1CCN(C(=O)c2ccc3c(c2)sc2nc(-c4ccccc4)cn23)CC1	esBAF inh 79
Cc1ccnc(NC(=O)CCNC(=O)c2ccccc2Cl)c1	esBAF inh 46
O=c1c(O)c(-c2ccccc2)oc2cc(O)cc(O)c12	NR3A LBD binder 11
C[C@H](CO)N1C[C@H](C)[C@H](CN(C)Cc2ccc(-c3ccccc3)cc2)Oc2cc(C#CC(C)(C)O)ccc2S1(=O)=O	none (no result: SMARCA2 act, Vif imaging, NR3A LBD binder, NadD inh, SKN-1 inh)
CN(C)CCCN=c1cc(-c2ccccc2)oc2ccc(Cl)cc12	none (no result: esBAF inh)
Oc1ccc(Cl)cc1-c1cc(-c2ccco2)[nH]n1	NR3A LBD binder 11.1
Cc1ccc(S(=O)(=O)Nc2ccc3c(c2)C(=O)N([C@@H](C)CO)C[C@@H](C)[C@@H](CN(C)C(=O)Nc2cccc4ccccc24)OCCCC[C@@H](C)O3)cc1	none (no result: SMARCA2 act, Vif imaging, NR3A LBD binder, NadD inh, SKN-1 inh)
O=C(NCc1ccccn1)c1cccc(S(=O)(=O)N2CCCCC2)c1	none
O=C(COC(=O)c1ccco1)Nc1ccc(Br)cc1	NR3A LBD binder 11
C[C@H]1CN([C@@H](C)CO)C(=O)c2cc(-c3ccc(F)cc3)cnc2O[C@H]1CN(C)C(=O)c1ccccn1	none (no result: SMARCA2 act, Vif imaging, NR3A LBD binder, NadD inh, SKN-1 inh)
C[C@H](CO)N1C[C@H](C)[C@@H](CN(C)C(=O)Nc2cccc3ccccc23)Oc2c(NS(=O)(=O)c3cccs3)cccc2C1=O	none (no result: SMARCA2 act, Vif imaging, NR3A LBD binder, NadD inh, SKN-1 inh)
COc1cccc(NC(=O)CSc2nnc(-c3ccc(C)cc3)o2)c1	esBAF inh 60
Cc1ccc(NC(=O)CSCc2cc(=O)n3ccsc3n2)cc1	SKN-1 inh 34 (no result: SMARCA2 act)
O=C(CCNC(=O)c1ccco1)Nc1ccc(OC(F)(F)F)cc1	Vif imaging 111
O=C1OC(c2ccc(Cl)cc2)=N/C1=C\C=C\c1ccco1	none (no result: esBAF inh)
COc1ccc(S(=O)(=O)Nc2ccc3c(c2)C(=O)N([C@H](C)CO)C[C@@H](C)[C@@H](CN(C)S(=O)(=O)c2ccc(F)cc2)OCCCC[C@H](C)O3)cc1	none (no result: SMARCA2 act, Vif imaging, NR3A LBD binder, NadD inh, SKN-1 inh)
Cc1cc(C)cc(NC(=O)CCc2c(C)nn(-c3ccc(N4CCOCC4)nn3)c2C)c1	none
COc1ccc(C2CC(c3ccc4ccccc4c3)=NN2C(=O)CSc2ncccn2)cc1 (centres undefined)	NR3A LBD binder 19
C[C@H]1CN([C@@H](C)CO)S(=O)(=O)c2ccc(C#CCN(C)C)cc2O[C@H]1CN(C)C(=O)C1CCC1	none (no result: SMARCA2 act, Vif imaging, NR3A LBD binder, NadD inh, SKN-1 inh)
COc1ccc(CNC(=O)N(C)C[C@H]2OCc3ccccc3-c3c(n(C)c4ccccc34)C(=O)N([C@H](C)CO)C[C@H]2C)cc1	none (no result: SMARCA2 act, Vif imaging, NR3A LBD binder, NadD inh, SKN-1 inh)
Nc1ccc(N2CCN(C(=O)c3cccs3)CC2)cc1	SKN-1 inh 48
CCOC(=O)c1cnc2ccc(OCC)cc2c1N(C)Cc1ccccc1	NR3A LBD binder 11
C/C(=N\Nc1ccc(C(=O)O)cc1)c1ccc(Cl)s1	esBAF inh 67
CN(C)CCCNC(=O)[C@@H]1[C@@H](CO)[C@@H]2Cn3c(ccc(-c4ccc(F)cc4)c3=O)[C@H]1N2C	none (no result: SMARCA2 act, Vif imaging, NR3A LBD binder, NadD inh, SKN-1 inh)
COc1ccc(-c2cc(=O)oc3c(O)c(O)ccc23)cc1	NR3A LBD binder 29
Cc1ccc(S(=O)(=O)CCC(=O)OCC(=O)Nc2cc(S(=O)(=O)N3CCOCC3)ccc2Cl)cc1	none
Cc1ccc(N2CC(=O)N(NC(=O)Nc3ccc(Cl)c(Cl)c3)CC2=O)cc1	NR3A LBD binder 13 (no result: esBAF inh)
O=C(Nc1ccc(Cl)cc1)Nc1ccc(-c2cnco2)cc1	NR3A LBD binder 37
CC1(C)NC(=O)N(CCOCCSc2ccccc2)C1=O	esBAF inh 61 (no result: Vif imaging)
C[C@@H]1CN([C@H](C)CO)C(=O)Cc2cc(NS(=O)(=O)c3ccc(Cl)cc3)ccc2O[C@@H]1CN(C)C(=O)Nc1ccc2c(c1)OCO2	none (no result: SMARCA2 act, Vif imaging, NR3A LBD binder, NadD inh, SKN-1 inh)
Cc1ccc(NC(=S)NNC(=O)c2cccc([N+](=O)[O-])c2)cc1Cl	NR3A LBD binder 12 (no result: esBAF inh)
Cc1ccc(NC(=O)CC(NC(=O)c2ccccc2Cl)c2ccccc2)nc1 (centres undefined)	none
O=[N+]([O-])c1ccc(OS(=O)(=O)Cc2ccccc2)cc1	none (no result: esBAF inh)
Cc1scc(C(=O)N/N=C/c2ccc(OC(C)C)cc2)c1C	esBAF inh 47 (no result: Vif imaging)
CO[C@H]1CN(C)C(=O)c2ccc(NC(=O)Nc3cccc(F)c3)cc2OC[C@H](C)N(C(=O)Nc2c(C)noc2C)C[C@H]1C	none (no result: SMARCA2 act, Vif imaging, NR3A LBD binder, NadD inh, SKN-1 inh)
CCc1ccc(C(=O)Nc2cc(C)ccc2F)s1	esBAF inh 66
COc1ccc([C@@H]2CC(=O)c3c(O)cc(O)cc3O2)cc1O	esBAF inh 54
CN(C)S(=O)(=O)c1ccc(Cl)c(NC(=O)COc2ccccc2[N+](=O)[O-])c1	NR3A LBD binder 12.8 (no result: esBAF inh)
CS(=O)(=O)Nc1ccc2c(c1)[C@@H]1C[C@@H](CC(=O)N3CCOCC3)O[C@@H](CO)[C@@H]1O2	none (no result: SMARCA2 act, Vif imaging, NR3A LBD binder, NadD inh, SKN-1 inh)
COc1cccc(/C=C2\SC(=S)N(N3C(=O)CCCC3=O)C2=O)c1	NR3A LBD binder 24
CO[C@@H]1CN(C)C(=O)c2ccc(NC(=O)C3CC3)cc2OC[C@@H](C)N(C(=O)Nc2ccc(C(F)(F)F)cc2)C[C@H]1C	none (no result: SMARCA2 act, Vif imaging, NR3A LBD binder, NadD inh, SKN-1 inh)
CC=Cc1ccc2n(c1=O)C[C@H]1[C@H](CO)[C@@H](C(=O)NCC)N(Cc3cocn3)[C@@H]21 (mixture of isomers)	none (no result: SMARCA2 act, Vif imaging, NR3A LBD binder, NadD inh, SKN-1 inh)
c1ccc(COc2ccc(OCCCCN3CCCC3)cc2)cc1	SMARCA2 act 19 (no result: esBAF inh)
CC(C)C(OC(=O)c1ccccc1)c1nccc2ccccc12 (centres undefined)	esBAF inh 72
Cc1ccc(-c2oc3ccccc3c(=O)c2O)cc1	esBAF inh 48
C[C@H](CO)N1C[C@H](C)[C@@H](CN(C)C(=O)C2CCCCC2)Oc2cc(C3=CCCCC3)ccc2S1(=O)=O	none (no result: SMARCA2 act, Vif imaging, NR3A LBD binder, NadD inh, SKN-1 inh)
O=C(C[C@H]1CC[C@H]2[C@@H](COC[C@H](O)CN2C(=O)Cc2ccccc2)O1)NC1CCCC1	none (no result: SMARCA2 act, Vif imaging, NR3A LBD binder, NadD inh, SKN-1 inh)
CC(=O)C(Sc1nc(N(C)C)nc(N(C)C)n1)C(=O)Nc1ccccc1 (centres undefined)	none
Cc1ccc(CNC(=O)CSc2ccc(-c3cccs3)nn2)cc1	none (no result: esBAF inh)
CCS(=O)(=O)Nc1ccc2c(c1)C(=O)N(C)C[C@H](OC)[C@H](C)CN(C(=O)COC)[C@H](C)CO2	none (no result: SMARCA2 act, Vif imaging, NR3A LBD binder, NadD inh, SKN-1 inh)
C[C@H]1CN([C@@H](C)CO)S(=O)(=O)c2ccc(-c3cccnc3)cc2O[C@@H]1CN(C)C	none (no result: SMARCA2 act, Vif imaging, NR3A LBD binder, NadD inh, SKN-1 inh)
OCc1cc(Br)ccc1OCc1nc2ccccc2s1	esBAF inh 77 (no result: SMARCA2 act)
Cc1oc(-c2ccc(Cl)cc2)cc1C(=O)O	esBAF inh 56
COc1ccc2[nH]c(=O)c(-c3nnn(-c4ccccc4)n3)cc2c1	esBAF inh 58
Cc1c(-c2nc(N)nc(Nc3ccccc3F)n2)oc2ccccc12	esBAF inh 48
C[C@H]1CCCCO[C@H](CN(C)C(=O)Cc2ccccc2)[C@@H](C)CN([C@@H](C)CO)C(=O)c2cc(N(C)C)ccc2O1	none (no result: SMARCA2 act, Vif imaging, NR3A LBD binder, NadD inh, SKN-1 inh)
C[C@@H]1CCCCO[C@H](CN(C)Cc2ccncc2)[C@@H](C)CN([C@@H](C)CO)C(=O)c2cc(NS(C)(=O)=O)ccc2O1	none (no result: SMARCA2 act, Vif imaging, NR3A LBD binder, NadD inh, SKN-1 inh)
Oc1ccccc1-c1cc(-c2ccco2)[nH]n1	esBAF inh 61.8
CN(C)C(=O)c1ccc(-c2ccc3c(c2)[C@@H]2[C@@H](CCN2S(=O)(=O)c2ccccc2)[C@H](CO)N3)cc1	none (no result: SMARCA2 act, Vif imaging, NR3A LBD binder, NadD inh, SKN-1 inh)
C[C@@H]1CN([C@@H](C)CO)C(=O)c2cc(C3=CCCCC3)cnc2O[C@@H]1CN(C)C(=O)c1ccccn1	none (no result: SMARCA2 act, Vif imaging, NR3A LBD binder, NadD inh, SKN-1 inh)
Cc1cc(C)n2nc(C(=O)Nc3ccc4c(c3)CCC4)nc2n1	esBAF inh 56
O=C(Nc1ccc2c(c1)OCO2)N[C@H]1CC[C@H](CCNC(=O)C2CC2)O[C@@H]1CO	none (no result: SMARCA2 act, Vif imaging, NR3A LBD binder, NadD inh, SKN-1 inh)
CCCNC(=O)[C@@H]1[C@@H](CO)[C@@H]2Cn3c(cccc3=O)[C@@H]2N1Cc1ccccc1Cl	none (no result: SMARCA2 act, Vif imaging, NR3A LBD binder, NadD inh, SKN-1 inh)
CC(C)CC1(C)NC(=O)NC1=O (centres undefined)	NR3A LBD binder 11
